Drawing on PMC7862700, “An all-to-all approach to the identification of sequence-specific readers for epigenetic DNA modifications on cytosine”, this text covers binding signal for one sequence.

Holding throughout (test): DAPPL (digital affinity profiling via proximity ligation, sequencing); 10 mM Tris-HCl pH 7.5, 50 mM NaCl, 1 mM DTT, 4% glycerol, room temperature, 30 min; GST-TFs on glutathione beads, 16-mer random dsDNA library, 0.1% formaldehyde crosslink after washing; high values mean tight binding
One test deals with T1, FEV (Homo sapiens, UniProt Q99581 1-238).
T1 sequence: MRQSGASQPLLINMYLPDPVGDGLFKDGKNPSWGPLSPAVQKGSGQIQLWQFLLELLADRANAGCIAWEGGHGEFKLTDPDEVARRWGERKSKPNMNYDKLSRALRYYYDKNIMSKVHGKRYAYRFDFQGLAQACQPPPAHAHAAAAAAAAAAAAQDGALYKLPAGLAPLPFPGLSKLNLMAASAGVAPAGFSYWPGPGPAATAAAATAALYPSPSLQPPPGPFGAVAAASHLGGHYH
Particulars: protein: recombinant; tags: N-terminal GST; dsDNA, one strand shown. An outline of the steps: (§1)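 Binding signal is each hexamer's read frequency for a factor divided by its frequency in the tag-only sample. The factors were GST-fused human transcription factors from yeast, captured on glutathione beads, DNA-barcoded and pooled with that sample. Pools were incubated with 200 nmole of a random double-stranded 16-mer DNA library in Tris/NaCl/DTT/glycerol buffer at room temperature for 30 min, then washed, crosslinked with 0.1% formaldehyde, proximity-ligated with BsaI/T4 ligase (1 h, 37 °C), PCR-amplified and sequenced on an Illumina NextSeq500.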

The target in the next test is ETV5 (Homo sapiens, UniProt P41161 1-510). Particulars: protein: recombinant; tags: N-terminal GST; dsDNA, one strand shown. The method, boiled down: as §1
Chain of ETV5 (P41161 whole entry): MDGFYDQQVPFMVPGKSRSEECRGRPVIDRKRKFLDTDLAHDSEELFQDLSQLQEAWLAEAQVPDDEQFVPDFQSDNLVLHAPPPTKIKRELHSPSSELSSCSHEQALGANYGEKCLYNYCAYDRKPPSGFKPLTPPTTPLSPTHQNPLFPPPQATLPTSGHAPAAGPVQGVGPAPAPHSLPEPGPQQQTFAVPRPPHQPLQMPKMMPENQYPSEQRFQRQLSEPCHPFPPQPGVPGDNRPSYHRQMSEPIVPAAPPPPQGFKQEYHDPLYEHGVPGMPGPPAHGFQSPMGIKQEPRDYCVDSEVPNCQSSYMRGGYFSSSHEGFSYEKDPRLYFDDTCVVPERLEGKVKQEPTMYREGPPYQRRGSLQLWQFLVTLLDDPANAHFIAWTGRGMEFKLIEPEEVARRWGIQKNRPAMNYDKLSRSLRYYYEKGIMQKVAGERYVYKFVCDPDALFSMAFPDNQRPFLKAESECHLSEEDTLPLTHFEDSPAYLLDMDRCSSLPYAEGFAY
In another test the target is HSF1 (Homo sapiens, UniProt Q00613 1-529). The conditions noted are these: protein: recombinant; tags: N-terminal GST; chain copies: 3; dsDNA, one strand shown. The method, boiled down:
as §1

The target of the next test is T2, SPIC (Homo sapiens, UniProt Q8N5J4 1-248).
T2 sequence: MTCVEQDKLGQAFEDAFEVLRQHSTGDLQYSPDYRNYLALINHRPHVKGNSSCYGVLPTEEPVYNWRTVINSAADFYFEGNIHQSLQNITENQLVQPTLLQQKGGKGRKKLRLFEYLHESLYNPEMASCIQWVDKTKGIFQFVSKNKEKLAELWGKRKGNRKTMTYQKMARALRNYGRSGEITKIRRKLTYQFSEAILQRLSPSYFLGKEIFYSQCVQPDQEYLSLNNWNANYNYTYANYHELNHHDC
Particulars: protein: recombinant; tags: N-terminal GST; dsDNA, one strand shown. An outline of the steps: as §1

Another test addresses ELF4 (Homo sapiens, UniProt Q99607 1-663). The conditions noted are these: protein: recombinant; tags: N-terminal GST; dsDNA, one strand shown. An outline of the steps:
as §1

For the next test, the target named is T3, ELK4 (Homo sapiens, UniProt P28324-2 1-405).
T3 sequence: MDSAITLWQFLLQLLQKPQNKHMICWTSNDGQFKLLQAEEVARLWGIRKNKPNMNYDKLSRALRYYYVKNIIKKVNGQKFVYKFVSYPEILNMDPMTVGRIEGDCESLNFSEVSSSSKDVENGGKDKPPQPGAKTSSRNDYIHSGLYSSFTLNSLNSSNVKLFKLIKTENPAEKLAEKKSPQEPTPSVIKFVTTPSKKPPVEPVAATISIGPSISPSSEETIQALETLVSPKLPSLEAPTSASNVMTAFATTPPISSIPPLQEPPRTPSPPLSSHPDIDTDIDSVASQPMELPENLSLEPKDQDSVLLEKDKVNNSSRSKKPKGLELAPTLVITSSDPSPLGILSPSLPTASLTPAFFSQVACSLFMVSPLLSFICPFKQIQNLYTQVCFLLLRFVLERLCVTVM
The conditions noted are these: protein: recombinant; tags: N-terminal GST; dsDNA, one strand shown. The method, boiled down:
as §1

The target of a further test is T4, ETV2 (Homo sapiens, UniProt O00321 1-342).
T4 sequence: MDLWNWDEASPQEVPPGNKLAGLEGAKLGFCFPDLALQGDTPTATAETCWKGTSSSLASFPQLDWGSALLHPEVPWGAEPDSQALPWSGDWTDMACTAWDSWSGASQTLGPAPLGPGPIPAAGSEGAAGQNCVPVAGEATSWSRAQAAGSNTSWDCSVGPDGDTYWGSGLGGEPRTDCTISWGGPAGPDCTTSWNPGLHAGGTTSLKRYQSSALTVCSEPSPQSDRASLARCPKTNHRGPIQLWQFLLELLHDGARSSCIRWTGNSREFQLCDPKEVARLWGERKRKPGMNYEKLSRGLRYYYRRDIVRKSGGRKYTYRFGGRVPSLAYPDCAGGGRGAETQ
Particulars: protein: recombinant; tags: N-terminal GST; dsDNA, one strand shown. The method, boiled down: as §1

The next test addresses T5, ELF3 (Homo sapiens, UniProt P78545 1-371).
T5 sequence: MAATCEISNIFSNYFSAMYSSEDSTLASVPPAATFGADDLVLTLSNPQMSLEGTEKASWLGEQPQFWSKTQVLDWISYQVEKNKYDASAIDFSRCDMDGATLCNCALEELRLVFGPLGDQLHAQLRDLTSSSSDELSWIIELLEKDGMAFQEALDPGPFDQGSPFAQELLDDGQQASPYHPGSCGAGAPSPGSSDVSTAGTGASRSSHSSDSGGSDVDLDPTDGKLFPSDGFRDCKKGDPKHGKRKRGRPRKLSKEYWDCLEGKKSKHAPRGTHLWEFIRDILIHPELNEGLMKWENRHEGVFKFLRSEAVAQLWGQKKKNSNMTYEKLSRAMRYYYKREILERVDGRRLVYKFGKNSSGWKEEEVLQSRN
The conditions noted are these: protein: recombinant; tags: N-terminal GST; dsDNA, one strand shown. An outline of the steps:
as §1

The next test has as its target CRX (Homo sapiens, UniProt O43186 1-299). Particulars: protein: recombinant; tags: N-terminal GST; dsDNA, one strand shown. An outline of the steps: as §1
For a further test, the target named is ETV1 (Homo sapiens, UniProt P50549 1-477). The conditions noted are these: protein: recombinant; tags: N-terminal GST; dsDNA, one strand shown. An outline of the steps: as §1
Chain of ETV1 (P50549 whole entry): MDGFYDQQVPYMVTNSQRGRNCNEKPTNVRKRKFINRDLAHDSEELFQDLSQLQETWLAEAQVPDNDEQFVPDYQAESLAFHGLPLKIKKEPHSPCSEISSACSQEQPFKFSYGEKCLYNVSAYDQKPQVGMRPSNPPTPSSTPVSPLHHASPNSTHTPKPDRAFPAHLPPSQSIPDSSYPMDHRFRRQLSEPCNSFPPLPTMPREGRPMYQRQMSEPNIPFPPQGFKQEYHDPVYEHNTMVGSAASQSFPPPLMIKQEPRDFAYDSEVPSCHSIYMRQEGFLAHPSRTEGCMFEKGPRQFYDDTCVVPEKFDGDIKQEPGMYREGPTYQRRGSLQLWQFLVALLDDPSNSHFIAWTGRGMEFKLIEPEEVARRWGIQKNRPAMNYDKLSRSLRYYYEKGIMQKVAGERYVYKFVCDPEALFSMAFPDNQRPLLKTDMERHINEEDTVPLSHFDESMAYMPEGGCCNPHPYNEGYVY
The next test concerns the target T6, ERF (Homo sapiens, UniProt P50548 1-548).
T6 sequence: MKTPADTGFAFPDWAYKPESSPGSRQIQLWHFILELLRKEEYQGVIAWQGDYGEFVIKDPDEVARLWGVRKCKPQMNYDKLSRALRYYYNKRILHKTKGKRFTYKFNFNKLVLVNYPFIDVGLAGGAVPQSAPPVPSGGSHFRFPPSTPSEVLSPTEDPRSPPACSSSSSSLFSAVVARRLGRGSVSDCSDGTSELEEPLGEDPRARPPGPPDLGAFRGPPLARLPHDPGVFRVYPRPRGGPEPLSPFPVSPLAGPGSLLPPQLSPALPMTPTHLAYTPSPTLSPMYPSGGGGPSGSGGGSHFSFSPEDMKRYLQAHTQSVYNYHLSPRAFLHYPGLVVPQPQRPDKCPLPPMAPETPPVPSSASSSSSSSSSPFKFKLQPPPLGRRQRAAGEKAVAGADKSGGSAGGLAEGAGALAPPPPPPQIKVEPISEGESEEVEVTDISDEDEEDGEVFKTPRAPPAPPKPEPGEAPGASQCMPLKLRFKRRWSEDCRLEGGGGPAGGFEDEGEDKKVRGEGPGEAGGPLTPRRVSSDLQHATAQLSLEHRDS
The conditions noted are these: protein: recombinant; tags: N-terminal GST; dsDNA, one strand shown. The method, boiled down:
as §1

Another test deals with T7, ETV3L (Homo sapiens, UniProt Q6ZN32 1-361).
T7 sequence: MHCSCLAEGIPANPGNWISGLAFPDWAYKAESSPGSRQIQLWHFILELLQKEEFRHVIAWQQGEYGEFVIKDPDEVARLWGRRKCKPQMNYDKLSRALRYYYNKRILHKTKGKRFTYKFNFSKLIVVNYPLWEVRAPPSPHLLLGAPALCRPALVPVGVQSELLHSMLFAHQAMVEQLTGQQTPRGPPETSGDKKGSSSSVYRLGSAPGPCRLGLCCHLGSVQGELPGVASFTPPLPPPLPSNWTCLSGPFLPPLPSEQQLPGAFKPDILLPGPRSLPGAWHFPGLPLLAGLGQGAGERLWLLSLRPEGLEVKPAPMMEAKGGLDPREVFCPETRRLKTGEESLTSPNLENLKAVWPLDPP
Particulars: protein: recombinant; tags: N-terminal GST; dsDNA, one strand shown. The method, boiled down:
as §1

The target in the next test is T8, ETS2 (Homo sapiens, UniProt P15036 1-469).
T8 sequence: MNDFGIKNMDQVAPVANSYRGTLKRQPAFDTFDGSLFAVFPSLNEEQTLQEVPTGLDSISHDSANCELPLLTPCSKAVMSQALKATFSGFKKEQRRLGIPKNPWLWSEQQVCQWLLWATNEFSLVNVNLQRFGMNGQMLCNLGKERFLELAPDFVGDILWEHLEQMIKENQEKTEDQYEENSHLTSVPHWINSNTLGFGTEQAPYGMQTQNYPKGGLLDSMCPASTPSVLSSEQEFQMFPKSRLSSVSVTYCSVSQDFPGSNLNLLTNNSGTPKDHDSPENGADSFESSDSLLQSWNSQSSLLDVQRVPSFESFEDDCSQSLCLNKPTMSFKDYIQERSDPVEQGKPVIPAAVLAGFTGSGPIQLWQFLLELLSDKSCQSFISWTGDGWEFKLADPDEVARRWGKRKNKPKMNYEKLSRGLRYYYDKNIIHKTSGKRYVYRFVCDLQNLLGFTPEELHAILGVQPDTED
Particulars: protein: recombinant; tags: N-terminal GST; dsDNA, one strand shown. The method, boiled down: as §1

A further test deals with T9, SPDEF (Homo sapiens, UniProt O95238 1-335).
T9 sequence: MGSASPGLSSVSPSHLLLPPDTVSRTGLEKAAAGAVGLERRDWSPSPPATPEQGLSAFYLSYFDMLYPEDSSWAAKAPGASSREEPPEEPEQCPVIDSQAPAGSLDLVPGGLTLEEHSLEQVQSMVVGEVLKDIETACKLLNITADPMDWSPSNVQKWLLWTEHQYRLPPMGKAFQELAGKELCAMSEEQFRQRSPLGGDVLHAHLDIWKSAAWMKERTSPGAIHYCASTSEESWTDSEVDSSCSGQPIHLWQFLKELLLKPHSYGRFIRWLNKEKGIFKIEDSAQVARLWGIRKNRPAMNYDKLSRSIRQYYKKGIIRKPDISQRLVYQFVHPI
The conditions noted are these: protein: recombinant; tags: N-terminal GST; dsDNA, one strand shown. The method, boiled down: as §1

For another test, the target named is T10, ETV7 (Homo sapiens, UniProt Q9Y603 1-341).
T10 sequence: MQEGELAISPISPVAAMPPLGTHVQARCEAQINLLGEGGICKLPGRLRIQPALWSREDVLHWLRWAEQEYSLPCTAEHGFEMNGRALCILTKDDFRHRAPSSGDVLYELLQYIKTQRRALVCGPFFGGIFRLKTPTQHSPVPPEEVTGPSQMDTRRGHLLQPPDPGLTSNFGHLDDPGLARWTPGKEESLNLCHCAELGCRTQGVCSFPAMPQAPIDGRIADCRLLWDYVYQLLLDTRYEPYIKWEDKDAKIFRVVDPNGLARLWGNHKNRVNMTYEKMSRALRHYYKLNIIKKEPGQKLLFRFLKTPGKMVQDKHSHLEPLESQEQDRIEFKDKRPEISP
Particulars: protein: recombinant; tags: N-terminal GST; dsDNA, one strand shown. The method, boiled down: as §1

A further test addresses T11, ELF5 (Homo sapiens, UniProt Q9UKW6-2 1-255).
T11 sequence: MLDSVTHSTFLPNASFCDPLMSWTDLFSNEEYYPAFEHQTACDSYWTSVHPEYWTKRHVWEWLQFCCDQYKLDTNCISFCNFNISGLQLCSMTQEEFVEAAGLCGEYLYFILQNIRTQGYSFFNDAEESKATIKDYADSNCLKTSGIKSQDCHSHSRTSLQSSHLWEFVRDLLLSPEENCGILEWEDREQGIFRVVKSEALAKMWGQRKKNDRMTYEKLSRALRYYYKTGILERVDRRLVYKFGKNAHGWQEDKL
Particulars: protein: recombinant; tags: N-terminal GST; dsDNA, one strand shown. An outline of the steps: as §1

In a further test the target is T12, ETV3 (Homo sapiens, UniProt P41162-2 1-143).
T12 sequence: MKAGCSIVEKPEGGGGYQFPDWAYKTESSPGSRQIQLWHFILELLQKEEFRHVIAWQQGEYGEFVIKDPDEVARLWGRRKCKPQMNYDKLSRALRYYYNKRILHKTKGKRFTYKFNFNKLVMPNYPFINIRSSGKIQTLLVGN
Particulars: protein: recombinant; tags: N-terminal GST; dsDNA, one strand shown. An outline of the steps:
as §1

In a further test the target is ETV6 (Homo sapiens, UniProt P41212 1-452). Particulars: protein: recombinant; tags: N-terminal GST; dsDNA, one strand shown. The method, boiled down: as §1
Chain of ETV6 (P41212 whole entry): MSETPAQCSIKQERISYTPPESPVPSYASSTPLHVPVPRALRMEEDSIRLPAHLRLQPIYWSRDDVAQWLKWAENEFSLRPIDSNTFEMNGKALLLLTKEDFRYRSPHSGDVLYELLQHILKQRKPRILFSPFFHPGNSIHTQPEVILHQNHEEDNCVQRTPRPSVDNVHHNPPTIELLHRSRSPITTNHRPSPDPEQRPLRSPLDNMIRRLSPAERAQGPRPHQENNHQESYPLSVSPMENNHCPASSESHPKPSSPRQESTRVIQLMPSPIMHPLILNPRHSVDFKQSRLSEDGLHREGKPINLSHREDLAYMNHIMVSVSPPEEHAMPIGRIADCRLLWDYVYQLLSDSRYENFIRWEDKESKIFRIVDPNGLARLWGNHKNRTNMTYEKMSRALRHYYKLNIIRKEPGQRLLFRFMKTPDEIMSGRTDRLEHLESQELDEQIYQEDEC

Chain of CRX (O43186 whole entry): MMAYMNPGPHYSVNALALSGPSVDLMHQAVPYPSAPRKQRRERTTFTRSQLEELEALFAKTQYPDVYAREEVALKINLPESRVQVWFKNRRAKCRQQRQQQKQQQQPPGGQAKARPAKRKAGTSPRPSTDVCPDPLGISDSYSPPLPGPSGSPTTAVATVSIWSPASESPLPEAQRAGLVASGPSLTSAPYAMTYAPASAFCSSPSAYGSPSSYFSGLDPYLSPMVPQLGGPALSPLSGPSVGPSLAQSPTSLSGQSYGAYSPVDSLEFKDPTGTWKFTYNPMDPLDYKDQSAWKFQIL
Chain of HSF1 (Q00613 whole entry): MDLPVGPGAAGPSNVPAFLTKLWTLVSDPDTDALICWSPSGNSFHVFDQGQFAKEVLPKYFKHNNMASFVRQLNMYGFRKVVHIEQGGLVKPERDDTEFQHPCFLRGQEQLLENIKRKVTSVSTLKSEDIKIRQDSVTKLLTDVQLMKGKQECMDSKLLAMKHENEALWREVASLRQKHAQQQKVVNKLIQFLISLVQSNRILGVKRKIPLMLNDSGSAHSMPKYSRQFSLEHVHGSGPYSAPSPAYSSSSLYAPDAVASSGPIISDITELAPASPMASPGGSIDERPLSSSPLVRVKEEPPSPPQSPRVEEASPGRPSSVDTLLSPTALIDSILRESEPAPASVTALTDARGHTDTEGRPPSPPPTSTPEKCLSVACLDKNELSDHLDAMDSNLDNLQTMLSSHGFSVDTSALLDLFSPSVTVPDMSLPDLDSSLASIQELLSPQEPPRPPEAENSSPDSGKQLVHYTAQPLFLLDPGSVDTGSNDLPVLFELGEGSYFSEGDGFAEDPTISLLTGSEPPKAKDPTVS
Chain of ELF4 (Q99607 whole entry): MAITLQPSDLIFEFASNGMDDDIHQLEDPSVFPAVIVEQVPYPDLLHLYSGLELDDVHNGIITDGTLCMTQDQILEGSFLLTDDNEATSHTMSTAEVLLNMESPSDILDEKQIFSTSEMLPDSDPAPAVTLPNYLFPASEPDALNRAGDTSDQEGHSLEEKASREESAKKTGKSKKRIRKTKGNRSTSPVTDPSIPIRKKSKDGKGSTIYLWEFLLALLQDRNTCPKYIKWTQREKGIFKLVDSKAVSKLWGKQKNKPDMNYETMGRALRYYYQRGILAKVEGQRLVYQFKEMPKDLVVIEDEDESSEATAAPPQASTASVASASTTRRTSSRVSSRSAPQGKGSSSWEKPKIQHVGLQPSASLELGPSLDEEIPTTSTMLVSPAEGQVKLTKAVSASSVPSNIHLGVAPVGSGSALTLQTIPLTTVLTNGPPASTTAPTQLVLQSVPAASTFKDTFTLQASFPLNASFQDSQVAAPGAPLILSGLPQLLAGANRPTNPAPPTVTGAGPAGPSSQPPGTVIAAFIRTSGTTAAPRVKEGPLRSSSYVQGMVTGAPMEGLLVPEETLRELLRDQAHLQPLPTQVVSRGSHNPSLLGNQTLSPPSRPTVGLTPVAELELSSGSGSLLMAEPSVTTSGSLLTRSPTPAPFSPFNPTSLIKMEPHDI

In the case of ATTCCG, the binding signal with FEV was 1.79 fold enrichment (6-mer frequency, TF over GST control); with ETV5, 1.97 fold enrichment (6-mer frequency, TF over GST control); with HSF1, 1.52 fold enrichment (6-mer frequency, TF over GST control); with SPIC, 1.82 fold enrichment (6-mer frequency, TF over GST control); with ELF4 it was 1.61 fold enrichment (6-mer frequency, TF over GST control); with ELK4, 1.54 fold enrichment (6-mer frequency, TF over GST control). The binding signal with ETV2 was 1.79 fold enrichment (6-mer frequency, TF over GST control); with ELF3, 1.78 fold enrichment (6-mer frequency, TF over GST control); with CRX it was 1.27 fold enrichment (6-mer frequency, TF over GST control); with ETV1, 1.81 fold enrichment (6-mer frequency, TF over GST control); with ERF it was 1.58 fold enrichment (6-mer frequency, TF over GST control); in the test with ETV3L, 1.74 fold enrichment (6-mer frequency, TF over GST control). The binding signal with ETS2 was 1.78 fold enrichment (6-mer frequency, TF over GST control); with SPDEF it was 1.85 fold enrichment (6-mer frequency, TF over GST control); with ETV7 it was 1.62 fold enrichment (6-mer frequency, TF over GST control); with ELF5 it was 2.17 fold enrichment (6-mer frequency, TF over GST control); with ETV3 it was 1.89 fold enrichment (6-mer frequency, TF over GST control); in the test with ETV6, 1.78 fold enrichment (6-mer frequency, TF over GST control).
